The source of these data is PubChem BioAssay (NCATS).

Unmarked numbers belong to inactive results. Inconclusive results are not listed. The source made the active and inactive calls. Calls follow the shape of the dose curve; as a rule, active = well fitted curve in the direction sought with a large enough effect; inconclusive = small, poorly fitted or top-dose-only effect, or another doubt; inactive = no such curve, though single readings can be large; an effect the other way counts as inactive or inconclusive. Where a SMILES comes first, the peptide text is derived from it.

The nature of assay [1]: Primary fluorescence-based thiol-reactive (MSTI) qHTS assay for identification of artifact compounds. (AID 1845221). Also: nearly all actives have a fitted effect of over 65% in size. Also: potency is read from the fitted curve at half-maximal effect.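 As to activity change, negative = thiol reactive: series mostly up to about 54 µM; thiol-reactive compounds lower the probe fluorescence signal.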 The essentials:
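qHTS titration of compound; 4 uM MSTI, PBS pH 7.4, 2% DMSO; 1 h RT, dark; fluorescence 525/598 nm; normalized to Acetyl-MSTI and MSTI; 4-parameter Hill fit.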

For assay [2], the system named is Nanoluciferase (engineered Oplophorus gracilirostris luciferase). As to the kind of experiment: Primary Nanoluciferase (NLuc) qHTS assay for identification of artifact compounds. (AID 1845222).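 Also: series mostly up to about 54 µM; 0% = DMSO and -100% = no enzyme.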 The essentials:
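Compounds are pinned into diluted (1:55) conditioned medium of NLuc-expressing S16 cells and held 15 min at room temperature protected from light. Nano-Glo substrate follows, and luminescence is read 5 min later.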
(In general: Quantitative high-throughput screening tests each substance at several concentrations.)

A short description of assay [3]: Primary redox qHTS assay for identification of artifact compounds. (AID 1845223).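 Also: 0% = DMSO and 100% = reference compound.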 An outline of the steps:
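Redox-cycling detection via DTT (250 uM final) oxidation coupled to Amplex Red (25 uM)/HRP (250 mU/mL) in HBSS. 15 min preincubation plus 30 min after DTT, room temperature. Ex/Em 525/598 nm; 4-parameter Hill fit against DMSO and 10 uM DA3003.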

`CN1C(=O)N[C@@H](Cc2c[nH]c3c(Cl)cccc23)C1=O`: the Potency entry in assay [1], in assay [2] and in assay [3] was “inactive” throughout.

For the compound `CC1CCC2(C(=O)OC3OC(CO)C(O)C(O)C3O)CCC3(C)C(=CCC4C5(C)CC(O)C(O)C(C)(C(=O)O)C5CCC43C)C2C1(C)O` (stereo unspecified), the Potency result in assay [1], in assay [2] and in assay [3] was “inactive” in each case.

As for `C=C1C(OC(C)=O)C(=O)C2C(C)(C)C(OC(C)=O)CCC2(C)C1CC(OC(C)=O)/C(C)=C/COC(C)=O` (stereo unspecified), the Potency entry in assay [1], in assay [2] and in assay [3] was “inactive” throughout.

With `CCn1c2ccccc2c2cc(CNC)ccc21`, the Potency result in assay [1], in assay [2] and in assay [3] was “inactive” throughout.

Consider `O=C(OCC12OC1C=CC(OC(=O)c1ccccc1)C2O)c1ccccc1` (stereo unspecified), for which the Potency entry in assay [1], in assay [2] and in assay [3] was “inactive” in each case.

As to `CC[C@H]1OC(=O)[C@H](C)[C@@H](OC2C[C@@](C)(OC)[C@@H](O)[C@H](C)O2)[C@H](C)[C@@H](OC2O[C@H](C)C[C@H](NC)[C@H]2O)[C@](C)(O)C[C@@H](C)CN(C)[C@H](C)[C@@H](O)[C@]1(C)O` (stereo partly specified), the Potency entry in assay [1], in assay [2] and in assay [3] was “inactive” each time.

Regarding `COc1cc(/C=C/C(=O)OC[C@H]2O[C@H](O[C@]3(CO)O[C@H](CO)[C@@H](O)[C@@H]3O)[C@H](O)[C@@H](O)[C@@H]2O)cc(OC)c1O`, the Potency result in assay [1], in assay [2] and in assay [3] was “inactive” throughout.

On to `COc1ccc([C@H]2Cc3cccc(O)c3C(=O)O2)cc1`, for which the Potency entry in assay [1], in assay [2] and in assay [3] was “inactive” in each case.

As for `OC[C@H]1O[C@@H](n2cnc3c(NCc4ccc(O)cc4)ncnc32)[C@H](O)[C@@H]1O`, the Potency entry in assay [1], in assay [2] and in assay [3] was “inactive” in each case.

On to `O=C(O)C[C@H](O)C[C@H](O)/C=C/c1c(C2CC2)nc2ccccc2c1-c1ccc(F)cc1`, for which the Potency result in assay [1], in assay [2] and in assay [3] was “inactive” each time.

With `CC(C)=CC/C=C(/C)[C@H]1CC[C@]2(C)[C@@H]1[C@H](O)CC1[C@@]3(C)CC[C@H](O)C(C)(C)[C@@H]3[C@@H](O[C@@H]3O[C@H](CO)[C@@H](O)[C@H](O)[C@H]3O[C@@H]3O[C@@H](C)[C@H](O)[C@@H](O)[C@H]3O)C[C@]12C` (stereo partly specified), the Potency entry in assay [1], in assay [2] and in assay [3] was “inactive” each time.

Turning to `Nc1c(Br)cc(Br)cc1CNC1CCC(O)CC1` (stereo unspecified), the Potency entry in assay [1], in assay [2] and in assay [3] was “inactive” in each case.

Take `CC(=O)O[C@@H]1[C@H]2[C@@H](OC(=O)c3ccccc3)[C@@H](C)C[C@]2(O)[C@H](OC(C)=O)[C@@]2(C)[C@@H]3CC(C)(C)C(=O)[C@]3(OC(C)=O)C[C@@]12C`: the Potency result in assay [1], in assay [2] and in assay [3] was “inactive” throughout.

Regarding `C[C@@H](O)[C@H](N)C(=O)N1CCC[C@H]1C(=O)N1CCC[C@H]1C(=O)N[C@H](C(N)=O)[C@@H](C)O` (H-TPPT-NH2), in assay [1], the activity change, negative = thiol reactive was -5.11% [at 11.5 µM]. Besides, the activity, negative = inhibition in assay [2] is 4.97% [at 11.6 µM]. In addition, the redox activity (% of DA3003) in assay [3] is 17.6% [at 11.5 µM].

For the compound `CC(=O)OC(CSC1CCC(=O)OC(C)CCC(=O)C1)C(=O)O` (stereo unspecified), the Potency result in assay [1], in assay [2] and in assay [3] was “inactive” throughout.

On to `COC(=O)c1ccc(O[C@@H]2O[C@H](CO)[C@@H](O)[C@H](O)[C@H]2O)c(OC)c1`, for which, in assay [1], the Potency was 16.5 µM (active). Further, the Potency entry in assay [2] and in assay [3] was “inactive” in each case.

For `COC(=O)C1=CO[C@@H](O[C@@H]2O[C@H](CO[C@@H]3O[C@H](COC(=O)/C=C/c4ccc(O)cc4)[C@@H](O)[C@H](O)[C@H]3O)[C@@H](O)[C@H](O)[C@H]2O)[C@@H]2C(CO)=CC[C@H]12`, the Potency result in assay [1], in assay [2] and in assay [3] was “inactive” in each case.

Take `C/C=C(\C)C(=O)O[C@H]1[C@H](O)[C@]2(COC(C)=O)[C@H](O)C[C@]3(C)C(=CCC4[C@@]5(C)CC[C@H](O[C@@H]6O[C@H](C(=O)O)[C@@H](O[C@@H]7O[C@H](CO)[C@@H](O)[C@H](O)[C@H]7O)[C@H](O)[C@H]6O[C@@H]6O[C@H](CO)[C@@H](O)[C@H](O)[C@H]6O)[C@](C)(CO)C5CC[C@]43C)[C@@H]2CC1(C)C` (stereo partly specified): the activity change, negative = thiol reactive in assay [1] was 113% [at 11.5 µM]. Besides, the activity, negative = inhibition in assay [2] is 4.32% [at 11.6 µM]. Moreover, in assay [3], the redox activity (% of DA3003) is 2.47% [at 11.5 µM].

Regarding `CC(C)(C)NCc1cc(Nc2ccnc3cc(Cl)ccc23)c2c(c1O)CCCC2`, the activity change, negative = thiol reactive in assay [1] is -13.7% [at 0.461 µM]. Besides, the activity, negative = inhibition in assay [2] is 1.02% [at 0.464 µM]. In addition, in assay [3], the redox activity (% of DA3003) was -4.12% [at 0.461 µM].

Turning to `C=CC(C)(O)CC/C=C(\C)C(=O)OC1CC2(C(=O)O)CCC3(C)C(=CCC4C5(C)CCC(OC6OC(COC7OCC(O)C(O)C7O)C(O)C(OC7OCC(O)C(O)C7O)C6OC6OC(CO)C(O)C(O)C6OC6OCC(O)C(O)C6O)C(C)(C)C5CCC43C)C2CC1(C)C` (stereo unspecified), in assay [1], the activity change, negative = thiol reactive was 122% [at 11.5 µM]. For the same compound, the activity, negative = inhibition in assay [2] was 2.64% [at 11.6 µM]. Also, the redox activity (% of DA3003) in assay [3] was 11.8% [at 11.5 µM].

Turning to `CC(C)(C)NCC(O)COc1cccc2c1CCCC2=O` (stereo unspecified), the Potency result in assay [1], in assay [2] and in assay [3] was “inactive” each time.

Take `COc1cc(CC(COC2OC(CO)C(O)C(O)C2O)c2cc(/C=C/CO)cc(OC)c2O)ccc1O` (stereo unspecified): the Potency in assay [1] is 9.22 µM (active). Besides, the Potency result in assay [2] and in assay [3] was “inactive” each time.
